The supplement of paper PMC11732987, “Enantioselective OTUD7B fragment discovery through chemoproteomics screening and high-throughput optimisation” (Communications Chemistry, 2025)

Key:
Assay in all cases: log2 ratio of Biotin-Ahx-Ub-VS probe labelling (fragment/DMSO); higher = less target engagement (more negative = stronger competition), active = hit call of the paper (q ≤ 0.05, log2 ratio ≤ -1)
Conditions in all cases: compound concentration: 200 uM; treatment time: 3 h
USP42 = target: T1, USP42 (UniProt Q9H9J4)
T1 sequence (whole entry): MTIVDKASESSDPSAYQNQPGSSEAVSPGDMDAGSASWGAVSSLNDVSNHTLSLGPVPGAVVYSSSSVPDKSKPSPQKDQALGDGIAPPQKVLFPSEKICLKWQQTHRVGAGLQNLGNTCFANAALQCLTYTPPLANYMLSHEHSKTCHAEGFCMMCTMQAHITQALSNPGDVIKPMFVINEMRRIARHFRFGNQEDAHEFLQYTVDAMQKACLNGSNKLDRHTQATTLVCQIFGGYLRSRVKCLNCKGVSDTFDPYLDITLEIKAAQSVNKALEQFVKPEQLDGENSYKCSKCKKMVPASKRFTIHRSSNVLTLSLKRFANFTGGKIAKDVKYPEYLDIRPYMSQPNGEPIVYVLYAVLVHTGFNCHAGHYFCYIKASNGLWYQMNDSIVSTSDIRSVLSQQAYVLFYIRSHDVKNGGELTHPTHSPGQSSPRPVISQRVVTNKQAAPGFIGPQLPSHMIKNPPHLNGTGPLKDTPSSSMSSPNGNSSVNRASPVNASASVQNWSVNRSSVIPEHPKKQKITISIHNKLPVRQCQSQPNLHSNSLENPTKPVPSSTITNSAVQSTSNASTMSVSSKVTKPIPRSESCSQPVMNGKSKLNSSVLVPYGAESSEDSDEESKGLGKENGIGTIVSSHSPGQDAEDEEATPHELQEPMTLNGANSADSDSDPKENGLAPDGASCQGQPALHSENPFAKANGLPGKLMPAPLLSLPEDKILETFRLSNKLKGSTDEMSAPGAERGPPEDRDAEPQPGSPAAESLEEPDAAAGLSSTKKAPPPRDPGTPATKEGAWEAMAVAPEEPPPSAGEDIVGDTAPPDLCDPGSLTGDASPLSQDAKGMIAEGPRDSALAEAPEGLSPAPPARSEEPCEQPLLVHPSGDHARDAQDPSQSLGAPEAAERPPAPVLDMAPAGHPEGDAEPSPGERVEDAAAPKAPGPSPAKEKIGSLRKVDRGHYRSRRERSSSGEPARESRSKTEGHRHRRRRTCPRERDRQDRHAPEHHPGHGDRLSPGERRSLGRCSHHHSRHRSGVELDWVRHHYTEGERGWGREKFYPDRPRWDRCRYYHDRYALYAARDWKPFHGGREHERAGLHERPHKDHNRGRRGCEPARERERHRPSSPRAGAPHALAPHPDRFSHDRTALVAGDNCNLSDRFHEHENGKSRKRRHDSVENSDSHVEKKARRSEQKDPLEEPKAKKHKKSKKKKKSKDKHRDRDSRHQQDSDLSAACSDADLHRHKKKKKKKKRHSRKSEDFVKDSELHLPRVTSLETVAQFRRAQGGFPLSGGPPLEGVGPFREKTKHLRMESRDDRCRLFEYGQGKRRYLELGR
In short: (§1)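 Labelled DUBs from HEK293T lysate were NeutrAvidin-enriched, digested with LysC and trypsin, and run by diaPASEF LC-MS/MS. Before that, each 495 µg sample in Tris/CHAPS/IGEPAL buffer with protease inhibitors was treated in triplicate with fragment at 200 µM or vehicle for 3 h, then with Biotin-Ahx-Ub-VS at 0.5 µM final for 1 h. Values are average log2 ratios of fragment over vehicle by unpaired t-test, based on global-median-normalised Spectronaut label-free quantities from proteins with ≥2 unique peptides.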

USP46 = USP46 (UniProt P62068)
Sequence of USP46 (P62068 whole entry): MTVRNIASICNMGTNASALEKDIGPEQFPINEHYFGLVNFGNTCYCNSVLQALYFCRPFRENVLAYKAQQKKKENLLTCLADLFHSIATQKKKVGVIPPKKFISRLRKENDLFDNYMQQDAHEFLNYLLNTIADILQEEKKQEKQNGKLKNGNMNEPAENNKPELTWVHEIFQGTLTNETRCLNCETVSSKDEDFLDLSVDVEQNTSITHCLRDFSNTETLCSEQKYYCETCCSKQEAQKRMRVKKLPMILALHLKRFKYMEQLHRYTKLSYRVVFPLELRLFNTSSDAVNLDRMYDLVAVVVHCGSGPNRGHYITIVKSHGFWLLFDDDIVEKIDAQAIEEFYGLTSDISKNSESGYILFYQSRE
In short: as §1

USP47 = target: T2, USP47 (UniProt Q96K76)
T2 sequence (whole entry): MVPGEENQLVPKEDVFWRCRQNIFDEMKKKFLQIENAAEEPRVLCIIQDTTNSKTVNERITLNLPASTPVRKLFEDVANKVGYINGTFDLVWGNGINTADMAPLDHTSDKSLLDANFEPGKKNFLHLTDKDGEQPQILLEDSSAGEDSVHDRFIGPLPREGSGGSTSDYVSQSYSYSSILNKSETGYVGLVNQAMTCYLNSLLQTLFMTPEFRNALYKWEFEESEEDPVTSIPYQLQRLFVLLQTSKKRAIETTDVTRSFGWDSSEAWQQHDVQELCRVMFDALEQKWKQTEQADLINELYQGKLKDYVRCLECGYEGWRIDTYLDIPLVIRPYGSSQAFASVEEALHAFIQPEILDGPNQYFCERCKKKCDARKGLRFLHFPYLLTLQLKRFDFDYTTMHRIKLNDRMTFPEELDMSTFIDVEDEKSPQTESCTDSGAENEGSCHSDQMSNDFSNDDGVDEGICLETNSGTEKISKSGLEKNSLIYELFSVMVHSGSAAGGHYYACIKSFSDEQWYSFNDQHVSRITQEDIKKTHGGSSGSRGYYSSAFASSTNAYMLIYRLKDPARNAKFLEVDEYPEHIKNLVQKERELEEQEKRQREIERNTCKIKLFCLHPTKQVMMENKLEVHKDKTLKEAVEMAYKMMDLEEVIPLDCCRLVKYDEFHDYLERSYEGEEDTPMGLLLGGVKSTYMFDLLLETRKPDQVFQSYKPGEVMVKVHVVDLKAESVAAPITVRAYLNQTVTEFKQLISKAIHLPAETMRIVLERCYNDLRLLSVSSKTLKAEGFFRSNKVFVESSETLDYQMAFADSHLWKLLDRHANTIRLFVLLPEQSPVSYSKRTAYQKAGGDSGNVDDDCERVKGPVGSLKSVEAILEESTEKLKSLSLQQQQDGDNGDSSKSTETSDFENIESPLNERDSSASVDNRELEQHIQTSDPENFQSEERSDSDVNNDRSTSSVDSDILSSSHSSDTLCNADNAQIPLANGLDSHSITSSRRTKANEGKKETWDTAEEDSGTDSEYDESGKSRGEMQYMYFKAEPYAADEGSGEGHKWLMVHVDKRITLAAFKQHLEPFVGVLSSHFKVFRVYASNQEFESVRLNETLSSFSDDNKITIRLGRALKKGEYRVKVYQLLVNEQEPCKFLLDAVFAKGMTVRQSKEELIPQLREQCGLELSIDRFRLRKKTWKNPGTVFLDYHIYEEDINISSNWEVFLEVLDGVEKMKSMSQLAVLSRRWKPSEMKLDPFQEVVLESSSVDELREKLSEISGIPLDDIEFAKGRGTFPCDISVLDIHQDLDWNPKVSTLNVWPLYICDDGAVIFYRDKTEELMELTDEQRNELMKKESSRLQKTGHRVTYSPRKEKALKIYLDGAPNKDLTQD
In short: as §1

USP48 = target: T3, USP48 (UniProt Q86UV5)
T3 sequence (whole entry): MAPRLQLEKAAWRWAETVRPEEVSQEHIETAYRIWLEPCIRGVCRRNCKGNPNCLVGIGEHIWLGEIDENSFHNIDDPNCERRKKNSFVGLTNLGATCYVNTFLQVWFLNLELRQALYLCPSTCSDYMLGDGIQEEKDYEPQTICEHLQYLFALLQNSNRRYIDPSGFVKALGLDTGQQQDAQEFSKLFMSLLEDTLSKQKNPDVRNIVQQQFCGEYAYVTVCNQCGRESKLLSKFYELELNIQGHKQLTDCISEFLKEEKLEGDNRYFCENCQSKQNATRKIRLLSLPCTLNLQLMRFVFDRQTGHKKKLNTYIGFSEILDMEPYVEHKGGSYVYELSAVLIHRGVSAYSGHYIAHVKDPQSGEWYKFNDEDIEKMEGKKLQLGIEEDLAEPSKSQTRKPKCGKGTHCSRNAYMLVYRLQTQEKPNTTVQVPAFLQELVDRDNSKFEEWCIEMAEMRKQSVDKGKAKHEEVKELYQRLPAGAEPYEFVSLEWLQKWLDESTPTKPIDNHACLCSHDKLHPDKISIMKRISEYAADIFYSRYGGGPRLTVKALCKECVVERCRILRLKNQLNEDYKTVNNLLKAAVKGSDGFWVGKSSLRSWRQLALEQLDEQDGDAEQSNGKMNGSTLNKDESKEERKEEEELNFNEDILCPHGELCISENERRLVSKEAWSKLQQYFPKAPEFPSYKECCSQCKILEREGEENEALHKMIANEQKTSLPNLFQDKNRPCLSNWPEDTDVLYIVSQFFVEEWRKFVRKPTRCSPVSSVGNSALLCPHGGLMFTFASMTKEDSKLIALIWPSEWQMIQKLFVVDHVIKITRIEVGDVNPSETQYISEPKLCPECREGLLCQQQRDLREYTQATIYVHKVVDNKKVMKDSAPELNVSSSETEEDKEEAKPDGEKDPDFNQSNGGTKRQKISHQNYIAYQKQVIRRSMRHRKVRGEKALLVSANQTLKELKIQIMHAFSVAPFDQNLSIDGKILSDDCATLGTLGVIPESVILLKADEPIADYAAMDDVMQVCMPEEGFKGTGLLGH
In short: as §1

USP5 = target: T4, USP5 (UniProt P45974)
T4 sequence (whole entry): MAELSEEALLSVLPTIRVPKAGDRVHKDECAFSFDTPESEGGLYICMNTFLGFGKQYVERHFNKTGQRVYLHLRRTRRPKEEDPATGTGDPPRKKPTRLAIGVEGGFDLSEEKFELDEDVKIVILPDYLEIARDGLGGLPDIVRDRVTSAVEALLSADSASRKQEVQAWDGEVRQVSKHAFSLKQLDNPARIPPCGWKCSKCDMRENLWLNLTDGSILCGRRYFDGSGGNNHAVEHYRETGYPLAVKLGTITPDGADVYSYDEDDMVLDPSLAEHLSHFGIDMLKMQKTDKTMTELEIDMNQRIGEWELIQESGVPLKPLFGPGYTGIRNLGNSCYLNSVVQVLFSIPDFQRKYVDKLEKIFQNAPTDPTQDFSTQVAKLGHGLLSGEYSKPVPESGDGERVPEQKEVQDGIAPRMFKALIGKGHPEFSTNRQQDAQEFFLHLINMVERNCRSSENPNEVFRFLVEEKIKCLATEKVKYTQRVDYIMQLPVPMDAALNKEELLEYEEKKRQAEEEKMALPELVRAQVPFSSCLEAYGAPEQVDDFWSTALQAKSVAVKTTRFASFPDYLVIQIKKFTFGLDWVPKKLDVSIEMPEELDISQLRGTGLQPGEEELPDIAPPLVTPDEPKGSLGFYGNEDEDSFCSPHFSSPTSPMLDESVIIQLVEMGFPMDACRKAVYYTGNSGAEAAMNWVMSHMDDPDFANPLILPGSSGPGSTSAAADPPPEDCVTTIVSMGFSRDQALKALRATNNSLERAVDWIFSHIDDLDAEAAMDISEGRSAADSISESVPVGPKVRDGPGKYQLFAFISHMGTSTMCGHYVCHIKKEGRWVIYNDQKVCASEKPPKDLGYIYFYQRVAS
In short: as §1

USP54 = USP54 (UniProt Q70EL1)
Sequence of USP54 (Q70EL1 whole entry): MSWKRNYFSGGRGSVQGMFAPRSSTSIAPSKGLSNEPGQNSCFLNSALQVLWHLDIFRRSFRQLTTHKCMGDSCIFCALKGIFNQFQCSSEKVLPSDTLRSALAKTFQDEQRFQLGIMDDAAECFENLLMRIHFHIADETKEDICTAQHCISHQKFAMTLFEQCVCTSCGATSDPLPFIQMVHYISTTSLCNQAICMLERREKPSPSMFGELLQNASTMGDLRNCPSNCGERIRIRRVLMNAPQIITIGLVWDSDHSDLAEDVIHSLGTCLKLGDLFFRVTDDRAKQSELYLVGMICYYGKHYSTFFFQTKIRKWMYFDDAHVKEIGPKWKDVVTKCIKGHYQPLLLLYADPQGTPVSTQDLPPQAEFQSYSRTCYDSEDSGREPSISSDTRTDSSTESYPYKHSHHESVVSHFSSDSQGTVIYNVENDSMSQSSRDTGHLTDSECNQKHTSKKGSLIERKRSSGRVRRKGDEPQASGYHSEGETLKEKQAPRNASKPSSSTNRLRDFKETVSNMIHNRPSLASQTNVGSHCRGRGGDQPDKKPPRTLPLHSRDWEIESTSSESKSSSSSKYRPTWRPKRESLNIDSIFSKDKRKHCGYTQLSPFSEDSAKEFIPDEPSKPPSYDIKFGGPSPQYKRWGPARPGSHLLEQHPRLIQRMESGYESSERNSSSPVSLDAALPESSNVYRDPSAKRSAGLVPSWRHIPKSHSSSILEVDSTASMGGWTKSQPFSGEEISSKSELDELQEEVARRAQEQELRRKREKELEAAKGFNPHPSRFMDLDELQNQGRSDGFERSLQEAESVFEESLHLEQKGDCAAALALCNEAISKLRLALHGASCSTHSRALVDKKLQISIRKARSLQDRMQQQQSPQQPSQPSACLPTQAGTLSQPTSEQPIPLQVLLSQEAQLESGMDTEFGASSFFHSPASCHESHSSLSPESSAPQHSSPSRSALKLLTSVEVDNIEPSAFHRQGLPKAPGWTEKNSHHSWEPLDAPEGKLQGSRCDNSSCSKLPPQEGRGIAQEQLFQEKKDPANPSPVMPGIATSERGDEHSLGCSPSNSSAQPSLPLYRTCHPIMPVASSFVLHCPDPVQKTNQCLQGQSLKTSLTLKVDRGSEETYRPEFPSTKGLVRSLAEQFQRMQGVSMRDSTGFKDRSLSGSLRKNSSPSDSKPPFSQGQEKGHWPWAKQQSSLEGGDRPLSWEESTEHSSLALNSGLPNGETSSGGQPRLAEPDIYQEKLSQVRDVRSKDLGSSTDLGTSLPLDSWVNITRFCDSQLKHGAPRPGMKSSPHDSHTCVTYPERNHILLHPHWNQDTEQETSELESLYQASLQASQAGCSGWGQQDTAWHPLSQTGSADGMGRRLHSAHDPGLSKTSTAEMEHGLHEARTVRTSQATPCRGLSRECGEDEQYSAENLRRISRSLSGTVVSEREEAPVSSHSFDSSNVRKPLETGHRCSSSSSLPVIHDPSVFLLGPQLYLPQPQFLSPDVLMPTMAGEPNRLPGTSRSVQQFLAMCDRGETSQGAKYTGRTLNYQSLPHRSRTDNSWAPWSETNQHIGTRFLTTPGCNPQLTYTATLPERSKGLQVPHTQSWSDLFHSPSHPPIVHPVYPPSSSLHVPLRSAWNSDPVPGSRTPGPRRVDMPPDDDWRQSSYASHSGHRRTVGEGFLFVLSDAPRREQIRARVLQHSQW
In short: as §1

USP7 = USP7 (UniProt Q93009)
In short: as §1

USP8 = target: T5, USP8 (UniProt P40818)
T5 sequence (whole entry): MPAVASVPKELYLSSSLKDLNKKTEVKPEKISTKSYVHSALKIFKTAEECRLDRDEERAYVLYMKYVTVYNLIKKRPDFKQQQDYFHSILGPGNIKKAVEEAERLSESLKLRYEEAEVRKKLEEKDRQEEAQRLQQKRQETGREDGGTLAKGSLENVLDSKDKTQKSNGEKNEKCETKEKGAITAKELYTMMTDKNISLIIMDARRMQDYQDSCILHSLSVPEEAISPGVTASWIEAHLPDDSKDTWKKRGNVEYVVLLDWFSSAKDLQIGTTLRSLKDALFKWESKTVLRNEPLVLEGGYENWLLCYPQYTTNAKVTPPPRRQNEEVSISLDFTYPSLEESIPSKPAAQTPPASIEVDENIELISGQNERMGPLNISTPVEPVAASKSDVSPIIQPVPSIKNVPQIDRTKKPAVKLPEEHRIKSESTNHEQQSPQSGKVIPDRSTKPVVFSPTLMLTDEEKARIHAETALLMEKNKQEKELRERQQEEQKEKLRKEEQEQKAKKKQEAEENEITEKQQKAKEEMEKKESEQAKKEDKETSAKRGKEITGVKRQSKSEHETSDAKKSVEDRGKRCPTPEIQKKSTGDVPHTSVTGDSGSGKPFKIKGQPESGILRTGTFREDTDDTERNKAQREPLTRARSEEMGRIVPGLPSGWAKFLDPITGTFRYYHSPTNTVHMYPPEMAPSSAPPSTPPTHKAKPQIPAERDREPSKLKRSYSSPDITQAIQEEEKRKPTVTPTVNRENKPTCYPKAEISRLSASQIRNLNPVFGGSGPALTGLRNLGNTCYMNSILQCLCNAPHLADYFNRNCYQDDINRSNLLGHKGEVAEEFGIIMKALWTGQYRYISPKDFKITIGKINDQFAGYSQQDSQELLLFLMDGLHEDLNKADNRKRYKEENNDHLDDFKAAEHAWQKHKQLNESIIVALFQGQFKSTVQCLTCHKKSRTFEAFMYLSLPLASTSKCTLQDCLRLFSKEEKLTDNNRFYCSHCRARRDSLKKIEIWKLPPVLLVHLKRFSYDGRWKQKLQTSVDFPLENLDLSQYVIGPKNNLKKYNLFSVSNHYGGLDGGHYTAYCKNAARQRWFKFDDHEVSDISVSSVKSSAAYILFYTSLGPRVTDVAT
In short: as §1

USP9X = USP9X (UniProt Q93008)
Sequence of USP9X (Q93008 whole entry): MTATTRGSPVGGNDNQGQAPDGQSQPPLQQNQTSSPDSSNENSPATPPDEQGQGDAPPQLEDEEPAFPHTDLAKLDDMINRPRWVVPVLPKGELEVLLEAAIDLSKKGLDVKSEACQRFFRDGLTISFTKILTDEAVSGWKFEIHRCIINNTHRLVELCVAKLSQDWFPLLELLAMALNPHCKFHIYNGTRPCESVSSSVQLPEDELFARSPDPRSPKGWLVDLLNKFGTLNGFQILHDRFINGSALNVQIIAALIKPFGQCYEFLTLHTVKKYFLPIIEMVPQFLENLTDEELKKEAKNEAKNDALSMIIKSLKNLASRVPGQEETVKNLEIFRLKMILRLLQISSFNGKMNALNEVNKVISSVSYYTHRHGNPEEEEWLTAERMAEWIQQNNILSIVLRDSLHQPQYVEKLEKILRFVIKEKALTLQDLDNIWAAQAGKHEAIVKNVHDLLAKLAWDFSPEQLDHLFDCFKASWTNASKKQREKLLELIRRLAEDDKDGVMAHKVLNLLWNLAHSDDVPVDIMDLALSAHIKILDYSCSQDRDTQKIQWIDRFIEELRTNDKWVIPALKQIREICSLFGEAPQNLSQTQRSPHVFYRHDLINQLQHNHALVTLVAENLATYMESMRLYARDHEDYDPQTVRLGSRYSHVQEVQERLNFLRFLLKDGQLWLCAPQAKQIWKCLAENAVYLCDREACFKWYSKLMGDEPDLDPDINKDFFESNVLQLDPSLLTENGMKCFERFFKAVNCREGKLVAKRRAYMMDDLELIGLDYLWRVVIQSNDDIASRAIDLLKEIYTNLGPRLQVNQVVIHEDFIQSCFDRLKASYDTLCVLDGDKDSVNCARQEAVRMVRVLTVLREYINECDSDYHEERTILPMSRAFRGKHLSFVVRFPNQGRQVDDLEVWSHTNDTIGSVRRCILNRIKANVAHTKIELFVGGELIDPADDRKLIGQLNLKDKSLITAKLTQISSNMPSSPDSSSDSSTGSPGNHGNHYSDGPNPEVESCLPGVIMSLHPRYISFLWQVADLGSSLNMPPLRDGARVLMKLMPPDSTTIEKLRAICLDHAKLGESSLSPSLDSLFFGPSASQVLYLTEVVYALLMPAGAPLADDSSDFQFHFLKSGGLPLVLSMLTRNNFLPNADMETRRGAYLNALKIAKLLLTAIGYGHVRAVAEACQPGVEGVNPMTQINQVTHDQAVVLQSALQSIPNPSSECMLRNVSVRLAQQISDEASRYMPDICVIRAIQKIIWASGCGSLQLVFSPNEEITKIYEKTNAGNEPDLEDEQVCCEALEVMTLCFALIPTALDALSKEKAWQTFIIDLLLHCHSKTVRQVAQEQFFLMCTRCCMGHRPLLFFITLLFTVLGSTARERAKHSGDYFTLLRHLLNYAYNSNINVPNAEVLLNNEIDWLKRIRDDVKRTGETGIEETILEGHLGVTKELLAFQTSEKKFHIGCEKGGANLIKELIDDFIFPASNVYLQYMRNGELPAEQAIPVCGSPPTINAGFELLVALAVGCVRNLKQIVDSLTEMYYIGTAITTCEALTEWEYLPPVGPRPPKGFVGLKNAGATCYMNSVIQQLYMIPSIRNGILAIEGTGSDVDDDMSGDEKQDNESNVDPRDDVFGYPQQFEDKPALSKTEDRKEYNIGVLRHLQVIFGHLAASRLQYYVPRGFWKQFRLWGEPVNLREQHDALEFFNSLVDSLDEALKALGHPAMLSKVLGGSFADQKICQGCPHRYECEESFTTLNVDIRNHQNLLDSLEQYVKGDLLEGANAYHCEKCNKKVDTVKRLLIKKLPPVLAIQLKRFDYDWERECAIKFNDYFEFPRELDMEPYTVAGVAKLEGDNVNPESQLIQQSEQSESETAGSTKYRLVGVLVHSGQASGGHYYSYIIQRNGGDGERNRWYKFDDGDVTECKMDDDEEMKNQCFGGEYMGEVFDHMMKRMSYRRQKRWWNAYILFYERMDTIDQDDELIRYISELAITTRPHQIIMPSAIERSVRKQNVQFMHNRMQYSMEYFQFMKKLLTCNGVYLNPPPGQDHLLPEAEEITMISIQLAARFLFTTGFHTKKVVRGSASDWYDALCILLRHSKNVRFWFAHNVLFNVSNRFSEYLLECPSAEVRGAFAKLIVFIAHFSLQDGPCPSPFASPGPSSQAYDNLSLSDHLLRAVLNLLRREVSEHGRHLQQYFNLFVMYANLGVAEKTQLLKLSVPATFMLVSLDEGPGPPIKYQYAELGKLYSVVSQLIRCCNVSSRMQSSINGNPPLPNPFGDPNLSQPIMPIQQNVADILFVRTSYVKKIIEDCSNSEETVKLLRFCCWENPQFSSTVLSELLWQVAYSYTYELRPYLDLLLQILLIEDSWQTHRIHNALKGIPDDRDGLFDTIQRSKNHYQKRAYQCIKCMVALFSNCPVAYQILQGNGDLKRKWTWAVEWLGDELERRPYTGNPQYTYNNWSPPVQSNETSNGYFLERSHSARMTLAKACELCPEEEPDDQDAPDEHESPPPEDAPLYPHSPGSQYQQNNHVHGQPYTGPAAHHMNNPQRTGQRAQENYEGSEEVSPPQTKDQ
In short: as §1

UniProt O00487 = target: UniProt O00487
Sequence of UniProt O00487 (O00487 whole entry): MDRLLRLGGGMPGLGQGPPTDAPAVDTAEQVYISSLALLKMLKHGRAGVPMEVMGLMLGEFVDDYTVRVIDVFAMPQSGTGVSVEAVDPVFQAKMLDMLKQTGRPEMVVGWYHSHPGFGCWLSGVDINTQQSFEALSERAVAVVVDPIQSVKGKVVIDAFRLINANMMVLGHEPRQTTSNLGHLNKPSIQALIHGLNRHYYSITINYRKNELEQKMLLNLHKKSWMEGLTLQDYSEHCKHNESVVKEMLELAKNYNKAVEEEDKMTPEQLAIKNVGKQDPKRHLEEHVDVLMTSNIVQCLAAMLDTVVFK
In short: as §1

Measured: log2 ratio of Biotin-Ahx-Ub-VS probe labelling

Cc1n[nH]c(=O)c2c(NC(=O)CCl)oc(C)c12
inactive: USP42 0.339 | USP46 -0.0434 | USP47 0.166 | USP48 -0.0393 | USP5 -0.00864 | USP54 -0.153 | USP7 -0.0198 | USP8 -0.29 | USP9X -0.056 | UniProt O00487 -0.0655
